Measurements taken from the supplement of paper PMC11732987, “Enantioselective OTUD7B fragment discovery through chemoproteomics screening and high-throughput optimisation” (Communications Chemistry, 2025).
Unmarked numbers belong to inactive results.

Experiments:
Experiment in all cases: log2 ratio of Biotin-Ahx-Ub-VS probe labelling (fragment/DMSO); higher = less target engagement (more negative = stronger competition), active = hit call of the paper (q ≤ 0.05, log2 ratio ≤ -1)
Settings in all cases: compound concentration: 200 uM; treatment time: 3 h
[1] = target: T1, USP19 (UniProt O94966)
T1 sequence (whole entry): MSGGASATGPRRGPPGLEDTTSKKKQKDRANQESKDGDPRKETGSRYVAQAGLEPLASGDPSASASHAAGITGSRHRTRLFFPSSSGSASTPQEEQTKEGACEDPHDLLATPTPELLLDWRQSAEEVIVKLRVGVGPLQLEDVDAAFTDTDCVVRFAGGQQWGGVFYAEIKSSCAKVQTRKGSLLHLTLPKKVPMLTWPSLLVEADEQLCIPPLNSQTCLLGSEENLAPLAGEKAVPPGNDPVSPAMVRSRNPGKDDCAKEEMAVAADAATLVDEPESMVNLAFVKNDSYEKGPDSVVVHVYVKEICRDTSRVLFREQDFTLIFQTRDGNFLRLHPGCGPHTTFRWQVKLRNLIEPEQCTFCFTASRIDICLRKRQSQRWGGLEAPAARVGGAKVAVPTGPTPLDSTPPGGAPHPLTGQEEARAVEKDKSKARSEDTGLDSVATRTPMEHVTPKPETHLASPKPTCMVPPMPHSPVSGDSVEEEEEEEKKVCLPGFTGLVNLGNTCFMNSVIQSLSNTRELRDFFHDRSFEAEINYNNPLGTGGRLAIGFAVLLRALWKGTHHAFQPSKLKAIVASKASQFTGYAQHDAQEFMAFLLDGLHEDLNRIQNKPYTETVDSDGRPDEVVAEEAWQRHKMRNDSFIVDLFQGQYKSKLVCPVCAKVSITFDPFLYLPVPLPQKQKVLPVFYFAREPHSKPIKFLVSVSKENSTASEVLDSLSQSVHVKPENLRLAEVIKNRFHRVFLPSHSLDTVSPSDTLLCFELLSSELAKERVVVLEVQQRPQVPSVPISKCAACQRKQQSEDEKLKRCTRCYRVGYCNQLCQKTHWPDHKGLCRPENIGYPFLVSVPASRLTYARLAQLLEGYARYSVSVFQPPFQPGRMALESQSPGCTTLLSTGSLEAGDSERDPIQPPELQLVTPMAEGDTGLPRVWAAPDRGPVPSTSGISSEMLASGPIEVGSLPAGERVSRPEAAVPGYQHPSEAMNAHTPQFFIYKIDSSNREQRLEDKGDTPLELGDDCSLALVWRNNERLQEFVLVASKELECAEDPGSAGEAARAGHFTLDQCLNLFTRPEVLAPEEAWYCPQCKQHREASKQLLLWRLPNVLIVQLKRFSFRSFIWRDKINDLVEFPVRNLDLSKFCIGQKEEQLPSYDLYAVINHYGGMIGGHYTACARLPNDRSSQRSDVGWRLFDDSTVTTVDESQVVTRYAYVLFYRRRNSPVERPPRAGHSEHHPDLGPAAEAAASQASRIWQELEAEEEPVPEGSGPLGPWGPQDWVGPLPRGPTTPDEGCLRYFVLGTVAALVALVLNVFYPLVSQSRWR
How it was run: (§1)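 In triplicate, 495 µg of HEK293T lysate per sample was incubated with fragment at 200 µM or vehicle for 3 h. Biotin-Ahx-Ub-VS was then added to 0.5 µM final for 1 h, and labelled DUBs were captured with NeutrAvidin, digested with LysC and trypsin, and measured by diaPASEF LC-MS/MS. Data are average log2 fragment/vehicle ratios by unpaired t-test from global-median-normalised Spectronaut label-free quantities, restricted to proteins with ≥2 unique peptides.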

[2] = target: T2, USP22 (UniProt Q9UPT9)
T2 sequence (whole entry): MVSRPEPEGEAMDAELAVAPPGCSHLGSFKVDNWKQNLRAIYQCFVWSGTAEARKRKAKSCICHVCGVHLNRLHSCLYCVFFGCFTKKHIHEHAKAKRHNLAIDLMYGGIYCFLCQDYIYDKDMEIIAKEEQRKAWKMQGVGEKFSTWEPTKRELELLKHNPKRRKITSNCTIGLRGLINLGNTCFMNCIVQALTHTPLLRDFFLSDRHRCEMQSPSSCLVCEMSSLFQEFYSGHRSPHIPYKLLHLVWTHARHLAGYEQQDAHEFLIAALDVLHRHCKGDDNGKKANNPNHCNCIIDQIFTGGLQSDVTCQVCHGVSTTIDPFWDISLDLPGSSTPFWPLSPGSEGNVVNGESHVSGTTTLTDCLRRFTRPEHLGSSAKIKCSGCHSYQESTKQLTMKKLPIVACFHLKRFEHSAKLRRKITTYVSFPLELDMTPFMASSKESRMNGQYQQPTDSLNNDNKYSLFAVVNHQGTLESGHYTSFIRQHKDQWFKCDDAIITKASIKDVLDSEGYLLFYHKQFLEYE
How it was run: as §1

[3] = target: USP24 (UniProt Q9UPU5)
Sequence of USP24 (Q9UPU5 whole entry): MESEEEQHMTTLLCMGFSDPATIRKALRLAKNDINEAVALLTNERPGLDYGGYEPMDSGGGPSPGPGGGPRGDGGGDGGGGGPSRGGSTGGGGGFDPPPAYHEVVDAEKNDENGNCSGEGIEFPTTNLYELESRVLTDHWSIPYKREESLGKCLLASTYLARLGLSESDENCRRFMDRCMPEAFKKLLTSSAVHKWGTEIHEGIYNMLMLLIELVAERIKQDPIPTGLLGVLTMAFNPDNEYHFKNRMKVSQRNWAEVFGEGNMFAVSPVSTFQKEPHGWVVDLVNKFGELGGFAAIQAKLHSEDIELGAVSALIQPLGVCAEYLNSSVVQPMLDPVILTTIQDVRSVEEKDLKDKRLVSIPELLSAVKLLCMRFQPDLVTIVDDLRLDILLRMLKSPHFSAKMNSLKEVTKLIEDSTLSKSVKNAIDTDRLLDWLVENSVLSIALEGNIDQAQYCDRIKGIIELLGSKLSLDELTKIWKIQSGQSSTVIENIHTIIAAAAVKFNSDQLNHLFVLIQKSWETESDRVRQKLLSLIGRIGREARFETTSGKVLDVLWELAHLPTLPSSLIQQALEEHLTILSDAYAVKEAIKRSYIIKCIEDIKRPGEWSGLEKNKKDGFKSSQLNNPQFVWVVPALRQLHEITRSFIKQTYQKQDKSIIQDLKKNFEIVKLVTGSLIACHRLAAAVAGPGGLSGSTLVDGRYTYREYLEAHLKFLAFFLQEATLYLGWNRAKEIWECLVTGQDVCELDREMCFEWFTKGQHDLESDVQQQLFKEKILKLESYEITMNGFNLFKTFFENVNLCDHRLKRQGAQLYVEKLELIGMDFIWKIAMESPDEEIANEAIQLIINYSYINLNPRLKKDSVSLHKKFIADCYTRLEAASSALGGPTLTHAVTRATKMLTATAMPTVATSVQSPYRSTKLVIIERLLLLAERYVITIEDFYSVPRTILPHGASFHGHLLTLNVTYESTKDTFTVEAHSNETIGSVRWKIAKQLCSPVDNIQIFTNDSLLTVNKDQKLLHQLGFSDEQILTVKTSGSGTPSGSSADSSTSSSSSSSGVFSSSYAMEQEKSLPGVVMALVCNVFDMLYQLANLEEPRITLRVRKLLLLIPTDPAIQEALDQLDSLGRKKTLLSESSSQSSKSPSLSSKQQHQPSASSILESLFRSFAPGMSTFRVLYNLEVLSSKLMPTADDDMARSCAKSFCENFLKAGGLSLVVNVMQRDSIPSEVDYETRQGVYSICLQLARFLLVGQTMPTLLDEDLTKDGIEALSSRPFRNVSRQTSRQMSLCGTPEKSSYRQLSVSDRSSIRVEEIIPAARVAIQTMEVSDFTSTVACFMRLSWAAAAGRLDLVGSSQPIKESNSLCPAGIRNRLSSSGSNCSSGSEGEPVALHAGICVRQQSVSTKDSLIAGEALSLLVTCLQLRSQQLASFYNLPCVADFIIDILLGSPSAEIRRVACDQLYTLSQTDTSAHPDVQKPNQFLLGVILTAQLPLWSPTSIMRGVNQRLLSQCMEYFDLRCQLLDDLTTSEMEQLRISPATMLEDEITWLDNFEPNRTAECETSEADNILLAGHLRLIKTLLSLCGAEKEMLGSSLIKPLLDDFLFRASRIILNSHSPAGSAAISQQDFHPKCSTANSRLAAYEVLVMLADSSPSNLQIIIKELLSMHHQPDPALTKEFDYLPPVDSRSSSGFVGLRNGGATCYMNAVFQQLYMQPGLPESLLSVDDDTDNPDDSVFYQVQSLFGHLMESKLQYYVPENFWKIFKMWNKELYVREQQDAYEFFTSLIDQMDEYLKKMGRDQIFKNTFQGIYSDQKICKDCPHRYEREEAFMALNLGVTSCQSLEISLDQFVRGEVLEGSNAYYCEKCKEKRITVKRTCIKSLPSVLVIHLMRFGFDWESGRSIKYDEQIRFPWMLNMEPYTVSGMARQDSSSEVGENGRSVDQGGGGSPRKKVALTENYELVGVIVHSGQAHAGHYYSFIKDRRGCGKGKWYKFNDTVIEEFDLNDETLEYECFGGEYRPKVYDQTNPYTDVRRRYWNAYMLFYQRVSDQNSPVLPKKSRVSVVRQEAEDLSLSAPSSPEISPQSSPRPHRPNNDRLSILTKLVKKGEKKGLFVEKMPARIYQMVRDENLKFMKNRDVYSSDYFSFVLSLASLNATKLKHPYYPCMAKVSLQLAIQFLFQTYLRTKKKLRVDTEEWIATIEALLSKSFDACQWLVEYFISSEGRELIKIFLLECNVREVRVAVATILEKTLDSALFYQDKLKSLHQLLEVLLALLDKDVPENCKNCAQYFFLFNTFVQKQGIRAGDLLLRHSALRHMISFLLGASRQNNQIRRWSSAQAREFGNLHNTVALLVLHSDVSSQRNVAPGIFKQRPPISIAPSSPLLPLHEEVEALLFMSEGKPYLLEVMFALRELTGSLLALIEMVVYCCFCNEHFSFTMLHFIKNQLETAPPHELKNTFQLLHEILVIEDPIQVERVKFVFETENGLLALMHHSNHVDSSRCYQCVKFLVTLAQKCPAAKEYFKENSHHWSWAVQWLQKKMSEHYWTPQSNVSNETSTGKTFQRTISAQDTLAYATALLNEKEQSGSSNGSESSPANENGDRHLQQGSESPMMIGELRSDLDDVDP
How it was run: as §1

[4] = target: T3, USP25 (UniProt Q9UHP3)
T3 sequence (whole entry): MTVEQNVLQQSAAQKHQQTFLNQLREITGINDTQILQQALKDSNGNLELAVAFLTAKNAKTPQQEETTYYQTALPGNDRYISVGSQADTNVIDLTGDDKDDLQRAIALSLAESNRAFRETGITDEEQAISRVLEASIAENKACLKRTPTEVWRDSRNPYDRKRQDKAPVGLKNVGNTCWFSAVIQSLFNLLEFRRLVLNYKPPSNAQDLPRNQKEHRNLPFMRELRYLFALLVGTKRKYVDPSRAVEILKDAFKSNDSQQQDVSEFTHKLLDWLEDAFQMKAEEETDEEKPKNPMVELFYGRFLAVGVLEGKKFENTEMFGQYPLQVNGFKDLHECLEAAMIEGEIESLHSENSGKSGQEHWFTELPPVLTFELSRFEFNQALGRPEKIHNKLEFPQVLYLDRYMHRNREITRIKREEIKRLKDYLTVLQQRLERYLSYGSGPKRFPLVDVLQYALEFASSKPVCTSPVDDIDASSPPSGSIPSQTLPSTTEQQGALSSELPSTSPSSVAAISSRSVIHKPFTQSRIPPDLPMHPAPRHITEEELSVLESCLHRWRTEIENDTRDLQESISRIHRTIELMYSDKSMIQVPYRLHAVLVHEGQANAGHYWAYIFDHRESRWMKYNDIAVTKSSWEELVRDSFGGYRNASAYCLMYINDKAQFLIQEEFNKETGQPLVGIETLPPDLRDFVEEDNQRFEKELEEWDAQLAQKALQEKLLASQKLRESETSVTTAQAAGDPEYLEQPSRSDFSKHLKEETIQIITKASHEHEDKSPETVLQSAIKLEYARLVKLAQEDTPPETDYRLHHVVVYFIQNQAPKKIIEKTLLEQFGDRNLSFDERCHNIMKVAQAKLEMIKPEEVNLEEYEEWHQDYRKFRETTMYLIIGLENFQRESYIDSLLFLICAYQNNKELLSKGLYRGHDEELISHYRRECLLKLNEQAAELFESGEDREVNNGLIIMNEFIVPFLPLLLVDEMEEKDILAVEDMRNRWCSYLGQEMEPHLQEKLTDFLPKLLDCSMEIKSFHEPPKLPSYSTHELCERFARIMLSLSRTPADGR
How it was run: as §1

[5] = target: T4, USP28 (UniProt Q96RU2)
T4 sequence (whole entry): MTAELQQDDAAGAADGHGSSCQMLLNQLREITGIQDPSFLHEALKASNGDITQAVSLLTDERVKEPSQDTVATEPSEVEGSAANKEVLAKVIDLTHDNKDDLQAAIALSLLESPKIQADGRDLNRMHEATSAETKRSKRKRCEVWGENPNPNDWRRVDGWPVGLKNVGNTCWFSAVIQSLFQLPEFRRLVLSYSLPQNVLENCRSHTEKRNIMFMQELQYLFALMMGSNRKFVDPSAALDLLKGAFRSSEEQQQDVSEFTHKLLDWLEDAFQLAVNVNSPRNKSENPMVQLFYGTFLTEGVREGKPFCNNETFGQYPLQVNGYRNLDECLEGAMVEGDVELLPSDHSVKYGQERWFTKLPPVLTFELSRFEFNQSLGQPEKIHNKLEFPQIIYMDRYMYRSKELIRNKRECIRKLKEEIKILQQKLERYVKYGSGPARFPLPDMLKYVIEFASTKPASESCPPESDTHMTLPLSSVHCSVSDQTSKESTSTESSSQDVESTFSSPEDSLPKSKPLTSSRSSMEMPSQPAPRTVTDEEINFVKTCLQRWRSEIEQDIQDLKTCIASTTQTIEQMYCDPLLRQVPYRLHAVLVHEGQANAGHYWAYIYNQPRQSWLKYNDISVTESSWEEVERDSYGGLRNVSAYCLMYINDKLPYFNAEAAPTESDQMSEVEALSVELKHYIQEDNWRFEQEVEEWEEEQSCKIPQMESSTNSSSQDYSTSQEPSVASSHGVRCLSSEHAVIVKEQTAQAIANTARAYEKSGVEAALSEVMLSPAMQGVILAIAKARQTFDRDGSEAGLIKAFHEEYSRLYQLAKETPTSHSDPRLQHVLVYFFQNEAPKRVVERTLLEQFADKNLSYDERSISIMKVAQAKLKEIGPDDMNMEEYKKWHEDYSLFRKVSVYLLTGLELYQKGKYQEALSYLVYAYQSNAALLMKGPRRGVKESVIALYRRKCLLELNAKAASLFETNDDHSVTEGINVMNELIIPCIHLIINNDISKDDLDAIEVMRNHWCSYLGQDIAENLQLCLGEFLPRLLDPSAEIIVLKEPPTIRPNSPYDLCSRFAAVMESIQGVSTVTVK
How it was run: as §1

SMILES: O=C(CCl)N1CC=C(c2c[nH]c3ccccc23)CC1
- log2 ratio of Biotin-Ahx-Ub-VS probe labelling [1]: -1.72 (active)
- log2 ratio of Biotin-Ahx-Ub-VS probe labelling [2]: -0.57
- log2 ratio of Biotin-Ahx-Ub-VS probe labelling [3]: -1.48 (active)
- log2 ratio of Biotin-Ahx-Ub-VS probe labelling [4]: -0.457
- log2 ratio of Biotin-Ahx-Ub-VS probe labelling [5]: -1.1 (active)
